Assay outcomes as filed in PubChem.
Cardio protect: myocardial damage modulation in H9c2 cells; H9c2 cardiomyocytes, H2O2 injury protection, ATPLite, 2 h; protection from H2O2 cell death, % at 20 µM; hit rate 0.63% among 360,000;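 active = compounds giving at least 50% protection of heart cells from peroxide-induced death in the single-dose screen, raw or plate-pattern-corrected value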
Mot1-301 SUMO: SUMOylation pathway inhibition by Mot1-301 growth rescue | hit rate 1% among 320,000 | growth rescue, % at 18.8 µM | S. cerevisiae Mot1-301 growth rescue, ATP luminescence, 38.5C; percent above DMSO median, 100 means doubled;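 active = every valid replicate shows activation above 250% relative to neutral control wells; inactive = the rest, any valid replicate at or below 250%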
AI-2 QS mod: Vibrio harveyi AI-2 quorum sensing modulation; Vibrio harveyi JMH597 AI-2 luminescence/OD600 ratio, 9 h; hits give low values; strain lacks LuxN and CqsS sensors; 0 = neutral-control median; activity change, % at 7.5 µM; hit rate 0.4% among 300,000; AID 2094; in the data active = activity change below about -75%, passing the limit was not always enough;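 also: luminescence divided by OD600 gain over 9 h not by final OD600 alone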
NR3A LBD binder: modulates the human NR3A ligand-binding domain. Tm shift relative to glycine control, % at 25 µM. NR3A LBD differential scanning fluorimetry, Tm shift; 0% = protein alone, 100% = glycine-bound protein. hit rate 2.5% among 340,000;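 active = melting temperature shift of at least 10% of the positive control shift, at one fixed dose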
AHR activator: human AHR activation; P35869; AHR-responsive luciferase reporter cells, luminescence; activation, % at 5 µM; hit rate 2.5% among 320,000; AID 2796; in the data active = activation above about 47%
NTR1 agonist: NTR1 (human) agonism. P30989. NTR1-U2OS beta-arrestin-GFP spot imaging, agonist mode. activation, % at 20 µM. hit rate 0.17% among 330,000;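 active = activation at or above 40% of the spot to cytoplasm intensity ratio, with at least 20 cells analyzed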
Target sequence (P30989 whole entry, looked up): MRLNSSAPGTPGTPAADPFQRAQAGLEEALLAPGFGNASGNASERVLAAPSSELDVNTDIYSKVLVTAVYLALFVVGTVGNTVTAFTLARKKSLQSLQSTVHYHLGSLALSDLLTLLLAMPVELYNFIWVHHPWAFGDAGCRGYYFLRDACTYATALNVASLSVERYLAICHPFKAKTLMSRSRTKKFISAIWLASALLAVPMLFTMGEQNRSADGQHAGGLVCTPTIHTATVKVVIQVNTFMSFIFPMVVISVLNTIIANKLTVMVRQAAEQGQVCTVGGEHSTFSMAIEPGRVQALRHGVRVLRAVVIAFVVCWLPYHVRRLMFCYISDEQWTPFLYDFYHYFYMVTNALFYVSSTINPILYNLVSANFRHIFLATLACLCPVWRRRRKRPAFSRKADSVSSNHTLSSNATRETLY
NTR1 ag confirm: NTR1 (human) agonism, confirmed; shares compounds with NTR1 agonist; NTR1-U2OS beta-arrestin-GFP translocation imaging; activation, % at 20 µM; hit rate 38% among 480;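 active = mean activation at 20 µM of at least 40%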
Of the large screens only hits and unclear results are named; the others gave an inactive call (follow-up assays come after a bar, where shown). Sampled rows, rich in hits. Any-hit rate of the full collection: about 6.2%.

Cc1cc(C)cc(N2C(=O)NC(=O)/C(=C/c3cccn3-c3ccc(Cl)cc3)C2=O)c1	NTR1 agonist 44 | NTR1 ag confirm 61
CC(C)N(C(=O)CCl)c1ccccc1	none (no result: Mot1-301 SUMO, AI-2 QS mod, AHR activator, NTR1 agonist)
COc1ccc(NC(=O)c2cn(CCC#N)nc2-c2cccc([N+](=O)[O-])c2)cc1	none
COC(=O)c1ccc(NC(=O)CSc2nc3ccc(N4C(=O)C5C6C=CC(C6)C5C4=O)cc3s2)cc1 (stereo not given)	NR3A LBD binder 12, NTR1 agonist 63 | NTR1 ag confirm 56
C1CN(P2(N3CC3)=NP(N3CC3)(N3CC3)=NP(N3CC3)(N3CC3)=N2)CCO1 (stereo not given)	none (no result: Mot1-301 SUMO, AI-2 QS mod, NR3A LBD binder, AHR activator, NTR1 agonist)
CC1CCC(C(C)C)C(OC(=O)Cn2c(COc3ccccc3)[n+](C)c3ccccc32)C1 (stereo not given)	NTR1 agonist 59 | NTR1 ag confirm 68
CC(C)(C)n1cccc1/C=C1\C(=O)NC(=O)N(c2ccccc2)C1=O	none
C/C(=C\c1ccc(N(C)C)cc1)[N+](=O)[O-]	AI-2 QS mod -91, NTR1 agonist 53 | NTR1 ag confirm 73
CN(C)CC(C(=O)Cc1ccccc1)c1ccccc1 (stereo not given)	none (no result: Mot1-301 SUMO, AI-2 QS mod, AHR activator, NTR1 agonist)
CCN(CC)c1ccc(C=C2C(=O)NC(=S)NC2=O)cc1	NTR1 agonist 71 | NTR1 ag confirm 95
Cc1cccc(N2C(=O)NC(=O)/C(=C\c3cccn3-c3ccc(Cl)cc3)C2=O)c1	NTR1 agonist 48 | NTR1 ag confirm 82
C=CCCC1(CC(C)C)C(=O)NC(=S)NC1=O	none (no result: Mot1-301 SUMO, AI-2 QS mod, AHR activator, NTR1 agonist)
Cc1cccc(N2C(=O)NC(=O)/C(=C/c3ccc([N+](=O)[O-])o3)C2=O)c1	none (no result: Cardio protect, AI-2 QS mod, NTR1 agonist)
Nc1ccc(Cl)cc1C(=O)c1ccccc1	NTR1 agonist 100 | NTR1 ag confirm inactive
O=C1NC(=O)C(=Cc2ccc(Sc3ccccc3)o2)C(=O)N1	NTR1 agonist 49 | NTR1 ag confirm 90
COc1ccc(Oc2cc(NC(=O)c3nn(C)cc3[N+](=O)[O-])cc([N+](=O)[O-])c2)cc1	NR3A LBD binder 15, NTR1 agonist 61 | NTR1 ag confirm 67
Cc1ccc(C(=O)N[C@@H](C)CN2C3=NC[C@H](Cc4ccccc4)N3C[C@H]2Cc2ccc(O)cc2)cc1Br	NTR1 agonist 52 (no result: Cardio protect) | NTR1 ag confirm inactive
COc1ccc(C(c2nnnn2-c2ccc3c(c2)OCCO3)N2CCC3(CC2)C(=O)NCN3c2ccccc2)cc1 (stereo not given)	none (no result: Mot1-301 SUMO, AI-2 QS mod, NR3A LBD binder, AHR activator, NTR1 agonist)
COc1cc2cc(C(=O)N3CC(COS(C)(=O)=O)c4ccc(O)cc43)[nH]c2c(OC)c1OC (stereo not given)	none (no result: Mot1-301 SUMO, AI-2 QS mod, AHR activator, NTR1 agonist)
O=C1NC(=O)N(Cc2ccc(F)cc2)C(=O)/C1=C/c1cccs1	NTR1 agonist 53 | NTR1 ag confirm 45
Cc1ccc(C(=O)N[C@@H](C)CN2C3=NC[C@@H](Cc4ccccc4)N3C[C@H]2Cc2ccc(O)cc2)cc1Br	none (no result: Cardio protect)
NC(N)=N/N=C/c1ccc(N(c2ccccc2)c2ccccc2)cc1	NR3A LBD binder 22, NTR1 agonist 64 | NTR1 ag confirm inactive
CN1C(=O)C(=Cc2ccc(Sc3ccccc3)o2)C(=O)N(C)C1=O	none
O=c1[nH]c2ccccc2n1C1CCN(CCCC(c2ccc(F)cc2)c2ccc(F)cc2)CC1	NTR1 agonist 43 | NTR1 ag confirm inactive
O=C1NC(=O)C(=Cc2cn(CCOc3ccc4c(c3)OCO4)c3ccccc23)C(=O)N1	NTR1 agonist 54 | NTR1 ag confirm 63
CC(=O)OC1CCC2(C)C(CC(=O)C3C2CCC2(C)C(OC(C)=O)CCC32)C1 (stereo not given)	none (no result: Mot1-301 SUMO, AI-2 QS mod, AHR activator, NTR1 agonist)
CN(C)c1ccc(/C=C/[N+](=O)[O-])cc1	none
O=C1CC(N2CCC(n3c(=O)[nH]c4ccccc43)CC2)C(=O)N1c1ccc(F)cc1 (stereo not given)	none
